MRP reversal: MRP-mediated drug resistance reversal; AID 602; differential viability (reversal), % at 10 µM; actives 0.04% (n = 85,000); H69AR cells + 2 uM doxorubicin, CellTiter-Glo, 72 h;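 active = viability drop by adding the cancer drug above about 55%, with treated viability meeting a 40% cutoff, limit read from the data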;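 note: viability without doxorubicin minus viability with 2 µM doxorubicin for each compound; larger differential means the compound sensitizes cells more to doxorubicin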
CYP2C9 inh: human CYP2C9 inhibition; CYP2C9 Supersomes, luciferin-H conversion, luminescence; inhibition, % at 5 µM; P11712; actives 20% (n = 96,000);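 active = blocking of liver enzyme CYP2C9 beyond about 50% at 5 µM, limit read from the data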
Target sequence (P11712 whole entry, looked up): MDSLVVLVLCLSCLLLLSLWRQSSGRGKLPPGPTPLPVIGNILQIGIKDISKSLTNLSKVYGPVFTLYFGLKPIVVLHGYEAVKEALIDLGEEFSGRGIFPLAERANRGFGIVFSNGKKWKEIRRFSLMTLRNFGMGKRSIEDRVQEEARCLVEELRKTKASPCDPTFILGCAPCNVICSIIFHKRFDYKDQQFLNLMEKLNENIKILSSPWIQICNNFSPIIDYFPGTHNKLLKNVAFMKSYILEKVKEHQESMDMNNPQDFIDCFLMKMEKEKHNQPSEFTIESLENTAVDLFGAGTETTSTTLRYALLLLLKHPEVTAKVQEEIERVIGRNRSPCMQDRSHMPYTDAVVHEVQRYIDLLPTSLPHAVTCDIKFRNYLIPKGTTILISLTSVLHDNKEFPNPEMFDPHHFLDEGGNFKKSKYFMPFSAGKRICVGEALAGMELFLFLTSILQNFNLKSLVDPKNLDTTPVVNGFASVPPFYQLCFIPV
MRP1 act: activators of MRP-1. viability increase, % at 10 µM. AID 799. actives 0.61% (n = 140,000). H69AR cells + doxorubicin, viability rescue, CellTiter-Glo;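 active = viability gain under doxorubicin at or above a set limit, the compound median plus 3 SD, cut at about 4.7% in these data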;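 note: MRP-1 overexpressing cells given doxorubicin 25 µM after compound pretreatment; 18-22 h compound pretreatment then 72 h with doxorubicin before readout; 0% = doxorubicin-only wells and 100% = vehicle-treated cells without doxorubicin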
CYP2C19 act: cytochrome P450 2C19 (human) activation | P33261 | recombinant CYP2C19, luciferin-H EGE luminescence; active compounds read high; 0 = fully inhibited enzyme, 1 = untreated enzyme | activation factor at 5 µM | 96,000 tested, under 10 active | AID 1025;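 active = activation factor of at least 2 at 5 µM in the primary screen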;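 note: 0 = wells with 2.5 mM tranylcypromine and 1 = vehicle-only wells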
CYP2C19 inhib: blocks human cytochrome P450 2C19; P33261; CYP2C19 Supersomes, luciferin-H EGE luminescence, 30 min; inhibition, % at 5 µM; actives 21% (n = 96,000); AID 778;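 active = CYP2C19 inhibition above a set limit at 5 µM in the primary screen, cut at about 50% in these data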;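 note: plate controls were negative control wells for no effect and 2.5 mM tranylcypromine positive control for full effect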
CYP2C9 act: activators of human CYP2C9. recombinant CYP2C9, luciferin-H conversion, luminescence; active compounds read high; factor 1 = untreated enzyme, 0 = blocked. actives 1.4% (n = 96,000). activation factor at 5 µM. P11712;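 active = activation factor of 2 or more for CYP2C9 at a 5 µM dose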;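 note: 0 = sulfaphenazole-blocked wells and 1 = vehicle-only wells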
* hit, by the source's call; nt = not tested or not shown. This is a sample that favours compounds with a hit; in the whole collection about 21% have one here.

SMILES	MRP reversal	CYP2C9 inh	MRP1 act	CYP2C19 act	CYP2C19 inhib	CYP2C9 act
O=C(Nc1ccccc1)N(C1=NCCCCS1)c1ccccc1	-1.6	14.0	-0.4	0.8	24.5	0.9
Cn1nnnc1SCc1nnc(-c2ccccc2Br)o1	-3.9	-5.8	-3.2	0.3	65.0*	1.1
COc1cc(OC)c(C2CC(=O)N3CN(c4ccc(C)cc4)CSC3=C2C#N)cc1OC (stereo not drawn)	43.2	46.1	-2.7	0.9	12.8	0.5
Cc1cc(Cl)ccc1N(CC(=O)N=Nc1c(O)[nH]c2ccccc12)S(C)(=O)=O	-6.5	53.0*	2.3	0.2	76.0*	0.5
Cc1cc2cc(CNC(=O)c3ccc(S(=O)(=O)N4CCCCC4)cc3)ccc2[nH]1	-1.6	79.0*	-1.6	0.7	34.0	0.2
CC(C)c1ccc(S(=O)(=O)N2CCN(CC(=O)Nc3ccc4c(c3)OCO4)CC2)cc1	-11.8	18.7	-1.1	0.9	11.8	0.8
O=S(=O)(Nc1ccc2c(c1)nc1n2CCN(Cc2ccccc2)C1)c1ccc(Cl)cc1	6.9	97.9*	-4.1	0.1	87.9*	0
O=C(OCCN1CCCC1=O)c1cc(F)c(F)c(F)c1F	nt	nt	-2.6	nt	nt	nt
Cc1ccc(C2C(C#N)=C(N)Oc3c2oc(CO)cc3=O)o1 (stereo not drawn)	-5.6	-3.1	-2.8	1.1	-13.2	1
Cc1cc(=O)oc2cc(OCc3ccc(C(=O)N4CCN(c5ccccc5)CC4)cc3)ccc12	nt	nt	0.3	nt	nt	nt
COc1cc(OC)cc(C(=O)NC2=NCCS2)c1	8.5	-2.4	-0.2	1	-3.8	1
O=C(Nc1ccc(-c2nc3ncccc3o2)cc1)c1ccco1	-9.9	16.0	0.0	1	-0.5	0.8
CC(C)C(O)P(=O)(OCc1ccccc1)c1ccc(N(C)C)cc1 (stereo not drawn)	20.4	5.0	-1.1	0.5	53.6*	0.9
CCCCOc1cccc(-c2nnc(NC(=O)CSc3ccc(C)cc3)s2)c1	nt	nt	-4.9	nt	nt	nt
O=C(NC1CC1)c1cc(=O)c2ccccc2o1	13.8	2.2	-2.5	0.9	13.1	1
COc1ccc(S(=O)(=O)Nc2ccccc2C(=O)NC(C)C)cc1OC	-3.4	-54.1	-0.1	0.2	80.9*	1.5
Cc1cccc(N2CCN(S(=O)(=O)c3c(C)[nH]c(=O)[nH]c3=O)CC2)c1C	11.2	6.7	-0.7	0.5	50.2*	0.9
CC(=O)Nc1ccc(S(=O)(=O)NCc2cn3c(C)csc3n2)cc1	0.1	nt	-0.6	nt	nt	nt
CC1=NC(C(F)(F)F)(C(F)(F)F)C2=C(CC(C)(C)CC2=O)N1Cc1ccco1	4.8	53.7*	0.6	0.4	56.1*	0.5
COc1cccc(CNC(=O)c2cccc(Br)c2)c1	nt	nt	-1.2	nt	nt	nt
COCc1nc(-c2cc(OC)c(OC)c(OC)c2)no1	13.0	50.7*	-3.4	0.5	47.7	0.5
Cc1ccc(C(C)C)c(Oc2nnnn2-c2ccccc2)c1	-33.5	75.9*	-3.8	0.1	90.6*	0.2
Cc1ccc(Sc2ncnc3onc(C)c23)cc1	-4.1	22.7	-4.8	0.3	67.4*	0.8
O=C(NCc1ccc2c(c1)OCO2)C1(S(=O)(=O)c2ccccc2)CC1	-5.5	nt	-2.5	nt	nt	nt
O=C(/C=C/c1ccccc1Cl)NCc1cccs1	nt	nt	-0.5	nt	nt	nt
SMILES	MRP reversal	CYP2C9 inh	MRP1 act	CYP2C19 act	CYP2C19 inhib	CYP2C9 act
O=C(CN(CC1CCCO1)C(=O)CNS(=O)(=O)c1ccc(Cl)cc1)NCC1CCCO1 (stereo not drawn)	14.8	nt	1.0	nt	nt	nt
CC(=O)Nc1ccc(N2CCCCC2)c(C(=O)Nc2cccc(C)c2)c1	-19.1	56.7*	-3.2	0.5	50.3*	0.4
Cc1ccc(-c2nc(-c3ccccn3)no2)cc1	nt	58.0*	-4.4	0.1	87.4*	0.4
O=C(Oc1cccc(Nc2ncnc3ccccc23)c1)c1ccccc1Cl	nt	57.2*	-1.5	0.9	13.9	0.4
CCn1c(SCc2nc3sc(C(=O)O)c(C)c3c(=O)[nH]2)nc2ccccc21	nt	55.4*	0.5	1	1.6	0.4
CC1(C)CC(=O)c2cnn(-c3nc4ccccc4[nH]3)c2C1	3.5	55.6*	-0.4	0.2	79.7*	0.4
O=C1CCCC2=C1C(c1cccs1)Nc1ccc3ncccc3c12 (stereo not drawn)	nt	94.5*	-4.0	0.1	94.6*	0.1
O=C(Nc1cc(C(F)(F)F)ccc1N1CCOCC1)c1ccc2ccccc2n1	-13.4	59.6*	-3.4	0.7	31.3	0.4
O=C(CN(C1CCCCC1)S(=O)(=O)c1ccc(F)cc1)NCc1ccncc1	nt	82.8*	-3.5	0.1	85.6*	0.2
O=C(c1ccc(Br)o1)N1CCCc2ccccc21	2.8	nt	1.0	nt	nt	nt
CSc1nc2sc3c(c2c(=O)n1C)CCC(C)C3 (stereo not drawn)	-12.7	17.0	-1.6	1	4.6	0.8
Cc1ccc(CNC(=O)C(=O)NCC2OCCN2C(=O)c2cccs2)cc1 (stereo not drawn)	nt	nt	4.4	nt	nt	nt
COCCNC(=O)C(c1ccc(F)cc1)N(CC1CCCO1)C(=O)CCC(=O)Nc1ccccn1 (stereo not drawn)	-3.7	-14.7	-1.0	1.1	-14.5	1.1
Cc1ccc(C(=O)CN2/C(=C(\O)c3ccccc3)C(=O)c3ccccc3S2(=O)=O)c(C)c1	-16.8	69.3*	-5.1	0.8	20.4	0.3
COC(=O)C1=C(C)N=C2SC(C)C(=O)N2C1c1cccs1 (stereo not drawn)	2.6	10.6	2.0	0.7	29.7	0.9
COc1ccc(C(=O)NCC(=O)OCc2cccc(Br)c2)cc1	nt	18.6	1.3	0.5	54.7*	0.8
O=C(COc1ccccc1)NCC(=O)Nc1ccc(S(=O)(=O)NCc2ccco2)cc1	nt	56.9*	-3.6	1.1	-7.9	0.4
CCOc1ccc(C(=O)c2ccc(OCC)c(N)c2)cc1N	-27.1	43.1	-5.4	0.2	75.6*	0.6
CC(C)(C)c1nnc2sc(SCC(=O)c3cccs3)nn2c1=O	-10.5	95.5*	-2.9	0.7	26.4	0
O=C1c2cnc3nc(SCc4cccc(Cl)c4)nn3c2CC2c3ccccc3CCN12 (stereo not drawn)	nt	45.9	-3.2	1.1	-8.1	0.5
Cc1ccc(NC(=O)C2CCN(S(=O)(=O)c3cnc[nH]3)CC2)cc1C	nt	nt	-1.1	nt	nt	nt
N#Cc1ccsc1NC(=O)CSc1ncnc2ccccc12	-21.7	64.5*	-5.3	0.7	30.2	0.4
Nc1cc(OC(=O)c2cccs2)nn1S(=O)(=O)c1ccccc1	nt	40.3	-1.3	0.9	12.8	0.6
Cc1nn(-c2ccccc2)c2c1C1(C(=O)N(C)c3ccccc31)C(C#N)=C(N)O2 (stereo not drawn)	-16.0	55.6*	-3.4	0.8	15.2	0.4
